Screens from PubChem.
CHX counter – Cycloheximide Counterscreen for Small Molecule Inhibitors of Shiga Toxin; cell reporter, cycloheximide protein synthesis inhibition counterscreen; max response, %; 12% of 300,000 active; AID 2314, 2010; in the data active = max response mostly above about 13%, no sharp cut-off; inactive = mostly below about 14%; also: read at 38.3 µM for the half of the compounds with a filed dose; 0% is about no effect
Pf growth 96h – Primary qHTS for delayed death inhibitors of the malarial parasite plastid, 96 hour incubation; 6.9% of 320,000 active; Potency, µM (doses to about 28.7 µM), inactives show at the top dose activity change, negative = inhibition, hits mostly inhibitors; AID 504834, 2011; P. falciparum luciferase reporter growth, 96 h; active = well fitted inhibition curve with a large enough effect; inconclusive = small, poorly fitted or top-dose-only effect, or another doubt; inactive = no such curve, though single readings can be large or run the other way; also: potency is read from the fitted curve at half-maximal effect; % is scaled to controls: 0 for no effect and ±100 for the full control effect
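Two parasite generations (96 h, 37 C, 5% CO2) of compound exposure in infected erythrocytes (0.05% parasitemia, 2% hematocrit). Luciferase-reporter P. falciparum; decreased luminescence indicates inhibited growth, aimed at apicoplast-acting delayed death.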
NS1 function inh – qHTS Assay for Inhibitors of Influenza NS1 Protein Function; AID 2326, 2010; 0.4% of 270,000 active; Potency, µM (top dose mostly 46.1 µM), inactives show at the highest dose activity, positive = more growth; also: potency is read from the fitted curve at half-maximal effect; actives are rising curves; nearly all actives have a fitted effect of over 50% in size
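Recovery from NS1-induced slow growth read by OD600 in budding yeast switched to galactose assay medium (pH 6.0, -URA) at 1:100 dilution. Compound 23 nl per well; the matching strain lacking NS1 serves as control.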
SARS PLP yeast – qHTS of Yeast-based Assay for SARS-CoV PLP; S. cerevisiae expressing SARS-CoV PLpro, growth rescue; Potency, µM (top dose mostly 32.9 µM), for inactives: at the top dose activity, positive = growth rescue, hits mostly activators; 0.19% of 330,000 active; AID 485353, 2010; also: potency is read from the fitted curve at half-maximal effect; 0% is about no effect; nearly all actives have a fitted effect of over 55% in size
Shiga inhibitor – A qHTS for Small Molecule Inhibitors of Shiga Toxin; 9.2% of 290,000 active; inhibition, % at 38.7 µM; AID 2315, 2010; Vero cells, Shiga toxin protein synthesis inhibition reporter; in the data active = inhibition mostly above about 28%, no sharp cut-off; inactive = mostly below about 43%; also: 0% is about no effect
Pf growth 48h – Primary qHTS for delayed death inhibitors of the malarial parasite plastid, 48 hour incubation | P. falciparum luciferase growth in erythrocytes, 48 h | Potency, µM (highest dose often 28.7 µM), for the others: top-dose activity change, negative = inhibition, hits mostly inhibitors | 5.9% of 310,000 active | AID 504832, 2011; active = well fitted inhibition curve with a large enough effect; inconclusive = small, poorly fitted or top-dose-only effect, or another doubt; inactive = no such curve, though single readings can be large or run the other way; also: potency is read from the fitted curve at half-maximal effect; % is scaled to controls: 0 for no effect and ±100 for the full control effect
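A one-generation exposure of luciferase-tagged malaria parasites in RPMI 1640/Albumax erythrocyte culture, 37 C and 5% CO2. Inhibition is inferred from decreased luminescence after adding detection reagent.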
Active calls of the source: *; i = inactive; ? = inconclusive; nt = no result given; [ ] = another dose, or the depositor's remark. This is a sample that favours compounds with a hit; in the whole collection about 21% have one here. Unless noted, calls follow the shape of the full dose curve.

SMILES | CHX counter | Pf growth 96h | NS1 function inh | SARS PLP yeast | Shiga inhibitor | Pf growth 48h
CN(C(=O)c1nn(C)c2c1CSc1ccccc1-2)c1ccccc1Cl | 25* | -14% | -3% | 7% | 33* | -6%
Cc1ccc(CNc2nc3ccccc3s2)s1 | -3 | ? | 0% | -6% | -31 | 184%
CCOc1ccc(CNC(=O)c2cccc(NC(=O)C3=C(C)OCCS3)c2)cc1 | 17* | ? | -15% | 5% | 8 | ?
Cc1cccc(CN2CCN(C(c3ccccc3)c3ccc(Cl)cc3)CC2)c1 (configuration not stated) | -1 | 9.3µM* | -11% | -68% | 16 | ?
O=C(NC1CCCCCC1)c1cccc(N2CCCC2=O)c1 | 46* | 44% | 3% | 0% | 33* | 181%
Cc1cccnc1NC(N)=S | 4 | -7% | 9% | 3% | 17 | 34%
O=C(CCSCCc1ccccn1)Nc1ccc(Cc2ccncc2)cc1 | 0 | 12µM* | nt | 1% | -6 | ?
Cc1c(Cl)cccc1NC(=S)N(CCN(C)C)C(C)c1ccco1 (configuration not stated) | -2 | 2% | -30% | -2% | 1 | ?
Cc1ccc(NC(=O)Cc2nc(CCl)cs2)cc1 | -3 | -2% | 2% | -9% | 9 | 2%
Cc1ccc(Nc2ncnc(N)n2)cc1C | 26* | 4.1µM* | 3% | 0% | 50* | -44%
CCOc1cc2[nH]c(=S)n(Cc3ccc(C(=O)O)cc3)c(=O)c2cc1OCC | -2 | 9.3µM* | 6% | 5% | -5 | 26%
Cc1cc(C(=O)Nc2ccc(Cl)cc2)on1 | 23* | 52% | 0% | -1% | 58* | 10%
COCCn1c(=O)[nH]c2cc(C(=O)N3CCN(c4ccccc4OC)CC3)ccc2c1=O | -3 | ? | -9% | 8% | 10 | ?
Cc1ccc(C(=O)/C=C/c2cc(C#N)n(C)c2C)cc1 | 35* | -5% | -1% | -4% | 80* | -22%
CN1C(=O)/C(=C/c2cccc([N+](=O)[O-])c2)C(=O)N1c1ccccc1 | 1 | ? | 21% | 2% | nt | -6%
COc1ccccc1OCCCCOc1ccccc1F | 34* | 34% | -1% | 2% | 75 | 27%
Cc1cc(OC(C)C(=O)N2CCN(c3ccccc3)CC2)c2c(C)c(C)c(=O)oc2c1 (configuration not stated) | -3 | 13µM* | -7% | -2% | 17 | 9.3µM*
O=C1[C@H]2[C@@H](c3ccc(Cl)cc3)N3C(=O)N(c4cccc(Cl)c4)C(=O)[C@@]3(Cc3ccc(Cl)cc3)[C@H]2C(=O)N1C1CCCCC1 | nt | ? | nt | 1% | nt | 2.6µM*
Cc1ccc(C(=O)CSc2nnc(-c3ccccc3N)n2C)cc1 | 65* | 16% | -2% | 4% | 94* | -2%
COc1ccc([C@]23Cc4cc(OC)c(OC)cc4C(O2)c2c(cc(C)n(Cc4ccccc4)c2=O)O3)cc1 | 3 | 1.5µM* | 2% | -4%[6.58 µM] | i | ?
CC(=O)/C=C/n1c(=S)oc2ccccc21 | 32* | -81% | -41% | -82% | 35 | ?
CCCN(CC(=O)Nc1cc(Cl)ccc1Cl)C(=O)/C=C/c1ccco1 | 55* | ? | 16% | 18% | 126* | ?
Cc1cc2oc(=O)cc(CSc3nnc(C)n3N)c2cc1C(C)C | 1 | ? | 5% | 5% | -42 | ?
COc1ccccc1NC(=O)c1cc2c(=O)n(C)c3ccccc3c2n1C | -2 | ? | -44% | -4% | -17 | ?
C[C@]12CCC(=O)C=C1CCC1C2CC[C@@]2(C)C1CCC21OCCO1 (some centres not stated) | nt | nt | nt | -6% | nt | nt
SMILES | CHX counter | Pf growth 96h | NS1 function inh | SARS PLP yeast | Shiga inhibitor | Pf growth 48h
O=C(Nc1ccnn1C1CCN(Cc2cc3ccccc3[nH]2)CC1)C1CCOC1 (configuration not stated) | -8 | 5.2µM* | 1% | -1% | -2 | -14%
O=C(NNC(=O)C1CC=CCC1)c1ccccc1O (configuration not stated) | 18* | ? | -3% | 2% | 25 | 54%
CCOC(=O)C1CCN(C(=O)Nc2c(-c3ccccc3)noc2C)CC1 | -2 | -2% | 0% | 2% | -16 | 1%
CCn1cc(C(=O)NCC(OC)OC)c(=O)c2cc(S(=O)(=O)N3CCOCC3)ccc21 | 9 | ? | 15% | -1% | -3 | 5%
CNC(=O)N(C1=NCC(C)(C)S1)c1ccc(F)c(Cl)c1 | -5 | 7.4µM* | -89% | 8% | 1 | nt
Fc1ccc(Nc2nc(Oc3ccccc3F)nc(N3CCCC3)n2)cc1 | 7 | nt | 2% | -7% | -12 | 1.5µM*
O=C(O)c1nn(-c2ccccc2)ccc1=O | -3 | 41% | 16% | -7% | -2 | 1%
COc1ccc(-c2nc3cc([N+](=O)[O-])ccc3o2)cc1 | 40* | 21% | -2% | 0% | 99* | i
CCN(CC)CCCNC(=O)c1cn(-c2cccc(OC)c2)c(=O)c2ccccc12 | 1 | -12% | -1% | 2% | 32 | 6%
Cc1ccc2c(c1)C(=O)c1ccccc1CS2=O (configuration not stated) | 6 | 13% | 16% | 20% | 20 | 23%
Cn1nc(-c2ccc(S(N)(=O)=O)s2)cc1C(F)(F)F | -2 | 20% | -3% | 0% | 16 | 37%
CC(C)n1cc(CN2CCC(n3nccc3NC(=O)C3CCCC3)CC2)cn1 | 1 | 64% | 0% | -5% | -4 | 45%
COc1ccc(NC(=O)NC2(C(=O)N3CCOCC3)CCCCC2)cc1 | 22* | 45% | 24% | 1% | 14 | 29%
O=C(CCCC(=O)Nc1ccc(Br)cc1)N/N=C/c1ccccc1 | -2 | 23% | 0% | 2% | 7 | 31%
Cc1ccc(NC(=O)C2CCCN(c3ncccn3)C2)cc1C (configuration not stated) | 29* | ? | -14% | -2% | 99* | 35%
C/C(=N\Nc1ccc([N+](=O)[O-])cc1)c1ccc(O)cc1 | 37* | 115% | nt | -20% | 45* | 43%
Cc1cccc(C)c1OCC(=O)N/N=C/c1ccc2c(c1)OCO2 | -3 | 361% | -6% | 4% | -3 | 20%
COc1cc(Cl)c(C)cc1NC(=O)CN(C)C1CCS(=O)(=O)C1 (configuration not stated) | nt | nt | nt | 0% | nt | nt
O=C(Nc1ccc2c(c1)OCO2)Nc1ccc(F)cc1F | 65* | ? | 7% | 0% | 87* | 90%
CN(C)C(=O)c1ccc(NC(=O)COc2cccc(Oc3ccccc3)c2)cc1 | -4 | 0% | -2% | -2% | -1 | 50%
Cc1ccccc1OCCC(=O)Nc1ccccc1C(=O)NC1CC1 | nt | 8% | nt | 5% | nt | ?
